Experimental data as given in PubChem BioAssay (NCI).
Compounds without any hit were thinned out: in the full panel of roughly 83,000, 20% have a hit.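 Results are percent growth after 48 hours of single-concentration exposure. 100 means growth as in untreated cells, lower positive values show inhibition; negative values down to -100 show cell death.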 Unmarked numbers belong to inactive results. Active and inactive are the calls of the source. How the source made its calls: active means growth percent below 10; inactive means the rest.

Key:
Test in all cases: NCI-60 one-dose screen, 48 h (100 = growth as untreated, 0 = no growth, -100 = all killed)
Details in all cases: 10 µM unless noted
EKVX NSCLC = system: EKVX NSCLC
SN12C renal = system: SN12C renal
UO-31 renal = system: UO-31 renal
TK-10 renal = system: TK-10 renal
ACHN renal = system: ACHN renal
CAKI-1 renal = system: CAKI-1 renal
A498 renal = system: A498 renal
MOLT-4 leukemia = system: MOLT-4 leukemia
CCRF-CEM leukemia = system: CCRF-CEM leukemia
SR leukemia = system: SR leukemia

Compound | growth (EKVX NSCLC) | growth (SN12C renal) | growth (UO-31 renal) | growth (TK-10 renal) | growth (ACHN renal) | growth (CAKI-1 renal) | growth (A498 renal) | growth (MOLT-4 leukemia) | growth (CCRF-CEM leukemia) | growth (SR leukemia)
O=c1oc2ccc(I)cc2c(=O)n1-c1ccc(Br)cc1F | 7.21% (active) | 0.636% (active) | 5.6% (active) | 0.987% (active) | 1.01% (active) | -17.8% (active) | -62.2% (active) | 3.69% (active) |  | 
O=C(CCc1nnc2sc(Cc3ccccc3Cl)nn12)c1nc2ncccc2[nH]1 | 94.6% | 87.3% | 63.5% | 128% | 94.9% | 74.4% |  | 86.2% | 103% | 
NS(=O)(=O)c1ccc(CCN=C=S)cc1 | 99.9% | 28.6% | -41.9% (active) | -4.75% (active) | -70.7% (active) | 21.8% | 79.8% | 16.3% |  | 9.82% (active)
CCN1CCN(C(=S)SCC(=O)Nc2nc3ccc(C)cc3s2)CC1 | 122% | 99.1% | 60.6% | 111% | 103% | 87.2% | 126% | 111% |  | 103%
Nc1ccc(-c2ccc(-c3ccccc3N)c3[nH]c4ccccc4c23)cc1 | 34.9% | 32.7% | 22.5% | 23.8% | 32.1% | 25.4% | 20.6% |  |  | 19.6%
COc1ccc(OC)c(NC(=O)/C(C#N)=C/c2ccco2)c1 | 94% | 101% | 67.8% | 114% | 93.6% | 90.4% | 101% | 78.7% |  | 74.3%
COc1ccc(CCN2C(=O)CCSC2=S)cc1 | 101% | 46.4% | 59.9% | 39.1% | 42.3% | 44.8% | 82.9% | 64.1% |  | 18.1%
COc1ccc(CCN2C(=O)/C(=C/c3ccc(C4Oc5ccccc5C5CC(c6cccc(OC)c6)=NN54)cc3)SC2=S)cc1 (centres undefined) | 94.4% | 101% | 82% | 103% | 98.3% | 95.7% | 106% | 104% |  | 115%
N#CC(C#N)=Cc1c(-c2ccccc2)[nH]c2ccccc12 | 66% | 44.3% | 38.9% | 67.6% | 65.5% | 38.6% | -3.79% (active) | 26.9% |  | 32.2%
N#C/C(=C\c1c(-c2ccccc2)[nH]c2ccccc12)C(=O)c1ccccc1 | 68.5% | 54.4% | 37.5% | 74.5% | 65.9% | 42.4% | 57.9% | 38.9% |  | 52.3%
CCCCC1COc2cccc3c2N1C=C/C3=C\C(=O)N(C)c1ccccc1 (centres undefined) | 45.8% | 64.9% | 59.3% | 108% | 68.9% | 72% | 86.1% | 55.7% |  | 66.6%
O=C(Nc1ccc(N2CCNCC2)cc1)c1[nH]ncc1Nc1cc(Oc2ccccc2)ncn1 | 32.5% | 2.47% (active) | -13.1% (active) | 49.5% | -99.1% (active) | 18.4% | 40.6% |  | -27.5% (active) | 1.43% (active)
O=C(Nc1ccc(Br)cc1F)c1cc(Cl)ccc1O | 8.37% (active) | -5.66% (active) | 9.99% (active) | 0.819% (active) | 0.275% (active) | -21.3% (active) | -70.2% (active) | -28.1% (active) |  | 
O=C1/C(=C\c2ccc[nH]2)c2ccccc2N1c1ccccc1 | 47.7% | 89.1% | 93.2% | 102% | 92.2% | 92% | 101% |  | 99.2% | 139%
COC(=O)/C(=C\c1c(-c2ccccc2)[nH]c2ccccc12)S(C)(=O)=O | 58% | 59.4% | 41.5% | 67.2% | 56.8% | 46.4% | 29% | 25.6% |  | 45.1%
COC(=O)/C(=C\c1c(C)[nH]c2ccccc12)S(=O)(=O)c1ccccc1 | 61.3% | 39.7% | 23.8% | 46.8% | 49.1% | 27% | -3.18% (active) | 15.5% |  | 27.2%
NCCOc1ccccc1/C=C1\c2ccccc2-c2ccc([N+](=O)[O-])cc21 | 54.9% | -17.9% (active) | -7% (active) | -1.56% (active) | -73.6% (active) | 1.27% (active) | 25.1% |  | 0.81% (active) | -23.7% (active)
CCN(CC)CCNC(=O)C(Cl)=C1C(Cl)=C(Cl)C(Cl)=C1Cl | 87.8% | 47.8% | 43.6% | 59.4% | 48.6% | 6.11% (active) | 71.8% | 15% |  | 34.8%
O=c1oc2ccc(Cl)cc2c(=O)n1-c1ccc(I)cc1F | 11.4% | -1.14% (active) | 7.35% (active) | 11% | 4.07% (active) | -16.3% (active) | -75.5% (active) | -28.6% (active) |  | 
CC(=O)O[C@@H]1/C=C/C(=O)N[C@@H](C)CCC/C=C/[C@@H]2CCC[C@H]21 | 116% | 102% | 93.7% | 112% | 112% | 98.9% | 121% | 93.6% |  | 87.4%
COc1cc(C=C2C(=O)N(C)C(=O)N(C)C2=O)cc(CN2CCCCC2)c1O | 104% | 94% | 75.4% | 103% | 95.9% | 92.4% | 98.7% | 98.2% |  | 94.4%
